Measurements reported in PubChem BioAssay AID1159580 (chemical genetic matrix, 2015).
Several values for one entry are separate records, joined by “and”; a condition that tells them apart may be missing. Identical values can stand only once. Out of some 5,500 compounds screened, about 2,000 (36%) were called active. Another 18% or so got no clear call; they are omitted. Cut-off read from the data, not from the text of the source: active = normalized growth mostly below about 0.91 (no sharp cut-off); inconclusive = no clear call, values can overlap the other calls; inactive = mostly above about 0.92. Some of the results follow.

Experiment: chemical genetic growth profiling, strain panel (AID 1159580);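 note: tested at 20 µM; growth read once vehicle control cultures reached saturation at 30 °C; 1 = growth at the plate median or of vehicle wells; lower values mean less growth of the strain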
Settings: S. cerevisiae deletion strains, growth OD

Measured: normalized growth

C[C@]12CCC(=O)C=C1CCC1C2[C@@H](O)C[C@@]2(C)C1CC[C@]2(O)C(=O)CO (stereo partly drawn)
inactive: locus YAL013W, strain DEP1, hits give low values 1.02 | locus YAL021C, strain ccr4, hits give low values 0.984 | locus YAL026C, strain drs2, hits give low values 0.994 | locus YAL030W, strain snc1, hits give low values 1.01 | locus YBL061C, strain skt5, hits give low values 0.987 | locus YBR009C, strain hhf1, hits give low values 1 | locus YBR021W, strain FUR4, hits give low values 1.01 | locus YBR023C, strain chs3, hits give low values 0.979 | locus YBR171W, strain sec66, hits give low values 0.975 | locus YBR229C, strain ROT2, hits give low values 1.02 | locus YBR231C, strain swc5, hits give low values 1 | locus YBR279W, strain paf1, hits give low values 0.98 | locus YCL011C, strain gbp2, hits give low values 0.979 | locus YCL016C, strain dcc1, hits give low values 0.971 | locus YCL029C, strain bik1, hits give low values 0.995 | locus YCL069W, strain vba3, hits give low values 1 | locus YCR088W, strain abp1, hits give low values 0.993 | locus YDL005C, strain med2, hits give low values 0.99 | locus YDL035C, strain GPR1, hits give low values 1.02 | locus YDL040C, strain nat1, hits give low values 1.01 | locus YDL074C, strain BRE1, hits give low values 1.02 | locus YDL101C, strain DUN1, hits give low values 1.02 | locus YDL185W, strain tfp1, hits give low values 1 | locus YDL192W, strain arf1, hits give low values 0.99 | locus YDR001C, strain nth1, hits give low values 1 | locus YDR069C, strain doa4, hits give low values 0.993 | locus YDR101C, strain arx1, hits give low values 0.974 | locus YDR137W, strain rgp1, hits give low values 1.01 | locus YDR159W, strain sac3, hits give low values 0.948 | locus YDR162C, strain NBP2, hits give low values 1.02 | locus YDR195W, strain ref2 0.974 | locus YDR297W, strain sur2, hits give low values 1 | locus YDR318W, strain mcm21, hits give low values 1 | locus YDR334W, strain swr1, hits give low values 0.981 | locus YDR335W, strain msn5, hits give low values 0.987 | locus YDR388W, hits give low values 0.991 | locus YDR392W, strain spt3, hits give low values 0.899 | locus YDR502C, strain sam2, hits give low values 1.01 | locus YEL003W, strain gim4, hits give low values 1.01 | locus YEL037C, strain rad23, hits give low values 1 | locus YEL061C, strain CIN8 (second series), hits give low values 0.991 | locus YEL061C, strain CIN8, hits give low values 1.01 | locus YER015W, strain faa2, hits give low values 0.996 | locus YER016W, strain bim1, hits give low values 0.99 | locus YER110C, hits give low values 0.989 | locus YER111C, strain swi4, hits give low values 0.981 | locus YER155C, strain BEM2 (second series), hits give low values 1.01 | locus YER155C, strain BEM2, hits give low values 1.01 | locus YER167W, strain BCK2, hits give low values 1.01 | locus YFR010W, strain ubp6, hits give low values 1.01 | locus YGL078C, strain dbp3, hits give low values 0.984 | locus YGL086W, strain mad1, hits give low values 0.988 | locus YGL167C, strain pmr1, hits give low values 0.987 | locus YGL173C, strain kem1, hits give low values 0.975 | locus YGL227W, strain vid30, hits give low values 0.981 | locus YGL240W, strain doc1, hits give low values 0.971 | locus YGL248W, strain PDE1, hits give low values 1.02 | locus YGL253W, strain hxk2, hits give low values 0.99 | locus YGR078C, strain PAC10, hits give low values 1.03 | locus YGR135W, strain pre9, hits give low values 1.01 | locus YGR229C, strain SMI1, hits give low values 1.02 | locus YGR252W, strain gcn5, hits give low values 1.02 | locus YHR013C, strain ard1, hits give low values 0.969 | locus YHR027C, strain rpn1, hits give low values 1.01 | locus YHR030C, strain SLT2, hits give low values 1.01 and 0.975 | locus YHR079C, strain IRE1 (second series), hits give low values 0.997 | locus YHR079C, strain IRE1, hits give low values 0.99 | locus YHR094C, strain hxt1, hits give low values 0.988 | locus YHR129C, strain ARP1, hits give low values 1.02 | locus YHR142W, strain chs7, hits give low values 0.999 | locus YHR200W, strain rpn10, hits give low values 1.01 | locus YIL066C, strain RNR3, hits give low values 1.02 | locus YIL073C, strain SPO22, hits give low values 1.02 | locus YIL125W, strain kgd1, hits give low values 0.997 | locus YIR030C, strain dcg1, hits give low values 0.994 | locus YJL092W, strain hpr5, hits give low values 0.995 | locus YJL095W, strain BCK1 (second series), hits give low values 1 | locus YJL095W, strain BCK1, hits give low values 1.04 and 0.981 | locus YJL115W, strain asf1, hits give low values 0.992 | locus YJL129C, strain trk1, hits give low values 0.97 | locus YJL134W, strain LCB3, hits give low values 1.01 | locus YJL154C, strain vps35, hits give low values 0.991 | locus YJL164C, strain tpk1, hits give low values 1 | locus YJL166W, strain qcr8, hits give low values 1.02 | locus YJL168C, strain set2, hits give low values 0.999 | locus YJL187C, strain SWE1 (second series), hits give low values 1.02 | locus YJR043C, strain POL32, hits give low values 1.03 | locus YJR066W, strain TOR1, hits give low values 0.922
